We go through 46 sequences from publication PMC7819943, “Rice protein-binding microarrays: a tool to detect cis-acting elements near promoter regions in rice”.

The full ranking holds about 35,000 sequences; the median of “fluorescence intensity (a.u.)” is about 10,000, and the highest 2% start at about 52,000. The entries come from a sample that favours the highest values as a whole.

The target in this assay is T1, OsWOX13 (Oryza sativa, UniProt Q5QMM3 1-267).
T1 sequence: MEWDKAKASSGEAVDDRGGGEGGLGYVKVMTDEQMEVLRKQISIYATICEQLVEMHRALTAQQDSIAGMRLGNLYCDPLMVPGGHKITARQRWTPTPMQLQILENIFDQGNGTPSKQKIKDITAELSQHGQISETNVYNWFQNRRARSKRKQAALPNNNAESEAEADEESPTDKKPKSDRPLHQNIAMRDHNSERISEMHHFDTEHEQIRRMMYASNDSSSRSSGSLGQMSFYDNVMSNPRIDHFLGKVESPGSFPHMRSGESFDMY
In words: protein-binding microarray (RPBM); PBS, 2% BSA, 51.3 ng/ul salmon testes DNA, 50 uM zinc acetate, 200 nM TF, 25 C, 1 h; high values mean tight binding. Particulars: protein: recombinant; tags: N-terminal polyhistidine and DsRed monomer fusion (pET32a); label: CyDye5-dUTP incorporated in the synthesized complementary strand; 3' TTTTT single-stranded linker to array surface; dsDNA, one strand shown. In outline: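 An Axon 4000B scanner gave the binding signal as per-feature fluorescence intensity in arbitrary units. This followed washing of a custom Agilent array that had been incubated for 1 h at 25 °C with 200 nM protein in PBS, 2% BSA, salmon testes DNA and 50 µM zinc acetate. The proteins were transcription factors fused at the N-terminus to polyhistidine and DsRed, expressed in E. coli BL21-CodonPlus and purified on Ni–NTA.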
Take “AGCTAATACTTAATTAATCACGCGTTAATGGACTGCTCCGCGGAGTCACCTAGTGCAG”: the binding signal is 26700 fluorescence intensity (a.u.). Turning to “CCAAAATAAACAACCAAAATTTCGCCGTGTAACTAACTCTCGGAGTCACCTAGTGCAG”, the binding signal is 3300 fluorescence intensity (a.u.).

As for “AAAGATTGAAACTCTGAACATTTAGGACAACGAACATCATCGGAGTCACCTAGTGCAG”, the binding signal was 14000 fluorescence intensity (a.u.).

“AATCTCAAATTGAATCCATTTTATTTGATGACGATTTATTCGGAGTCACCTAGTGCAG”: the binding signal was 9810 fluorescence intensity (a.u.).

“CCCTAAATTTCCGCGAAATCAGCAACCGAACACAGATTAGCGGAGTCACCTAGTGCAG”: the binding signal was 7110 fluorescence intensity (a.u.). With “CATGTTAATTTGGGACGAGAGTCGGACTCCTATTTCCTTTCGGAGTCACCTAGTGCAG”, the binding signal is 7570 fluorescence intensity (a.u.). As to “CTTAATGTATGTTGATTTGTCATCACATGTATGATTAGGGCGGAGTCACCTAGTGCAG”, the binding signal was 56400 fluorescence intensity (a.u.). Consider “TCACATTCTTGCATGATTGAACACTCCCTTTCATCCCTCACGGAGTCACCTAGTGCAG”, for which the binding signal was 18900 fluorescence intensity (a.u.). As for “CGGATCCCATTCAATCATTCATTCATGTCGGATTGATGCCCGGAGTCACCTAGTGCAG”, the binding signal was 11800 fluorescence intensity (a.u.). To “AATGGAGATTGGATCTGATTGGTTGTTGTTGCTTGAGGATCGGAGTCACCTAGTGCAG” belongs 62600 fluorescence intensity (a.u.). For “TCTAAATTTAACTTGCATCACATTAGTTCTGGAAAGAGCACGGAGTCACCTAGTGCAG” the value was 12200 fluorescence intensity (a.u.); for “CATCTAATTTAAATTTAAATGTTTTAAAAGATAGAGACGTCGGAGTCACCTAGTGCAG”, 52400 fluorescence intensity (a.u.). Consider “ATATAATTACAATACAATCGTAGTGTAATTACACTGTAACCGGAGTCACCTAGTGCAG”, for which the binding signal was 14800 fluorescence intensity (a.u.). Consider “AGGGAATTTTATGATTTGCATTGGTGCTGAGGTCAAACCCCGGAGTCACCTAGTGCAG”, for which the binding signal was 7180 fluorescence intensity (a.u.). To “ATTAAAATTATGAAATTTTAATGATTCATTAATCTCAAGACGGAGTCACCTAGTGCAG” belongs 14100 fluorescence intensity (a.u.); to “CTCATTAATCTTGCTCATTAATCTTGCAATTAATCCAGAACGGAGTCACCTAGTGCAG”, 4900 fluorescence intensity (a.u.).

On to “CTAATTTTATGGTTAATGGACACGATTTAATCTAGACTCTCGGAGTCACCTAGTGCAG”, for which the binding signal was 13800 fluorescence intensity (a.u.). Consider “TTACATTAGCAATTGATTGCTCTTATTTGACCATGATGTTCGGAGTCACCTAGTGCAG”, for which the binding signal was 31500 fluorescence intensity (a.u.). As to “GATTTAATGGATCACCTGCTATTACAGATTCCTTCAGTTGCGGAGTCACCTAGTGCAG”, the binding signal is 4210 fluorescence intensity (a.u.). Consider “AAAATTTGTCAATAAATATATAGGCAGTCCCGGTCCGTTCCGGAGTCACCTAGTGCAG”, for which the binding signal was 4490 fluorescence intensity (a.u.). As for “TAAATTTAAACGGTAAATTAAGGAGAGGGAGGTCATTCTTCGGAGTCACCTAGTGCAG”, the binding signal is 6560 fluorescence intensity (a.u.). Turning to “AGCCTAATTAATCTATAATTAGAGAATGTTTACTGTAGCACGGAGTCACCTAGTGCAG”, the binding signal is 46200 fluorescence intensity (a.u.). “TTACATGATTATGTTAATTACTACACAATTATAGGGCCTACGGAGTCACCTAGTGCAG”: the binding signal was 42500 fluorescence intensity (a.u.). For “GAGTAATATTCAACATTTTGATTAGAGGTTAACCGGTGTACGGAGTCACCTAGTGCAG” the value was 5370 fluorescence intensity (a.u.); for “TAATTTATTAATTTATTATTAGAGTATATATATTTCAAGACGGAGTCACCTAGTGCAG”, 6800 fluorescence intensity (a.u.); for “CCTTAATTGTGGGGCTGACTGCTATTTTCTATATCATGTGCGGAGTCACCTAGTGCAG”, 56000 fluorescence intensity (a.u.). Take “TTGTAATGGTGAAATCATGTTCAGTTTATTGTCGTACAAACGGAGTCACCTAGTGCAG”: the binding signal is 3710 fluorescence intensity (a.u.). In the case of “TGGGTGATTGATTAGTACTACTGCTGCATCTGCACTGCATCGGAGTCACCTAGTGCAG”, the binding signal is 38400 fluorescence intensity (a.u.).

Consider “CTCGCCGTCCATCCTTCCCTGCGTCCAATCCCCACCCTCCCGGAGTCACCTAGTGCAG”, for which the binding signal was 60200 fluorescence intensity (a.u.). Take “TTAAAATTAACTTTAAAATTTAAATTTAGATTTTAATTTTCGGAGTCACCTAGTGCAG”: the binding signal was 25700 fluorescence intensity (a.u.). Take “TGCATGAATTGATCAACAAGACAAAAGTTACAAAACATGTCGGAGTCACCTAGTGCAG”: the binding signal was 4160 fluorescence intensity (a.u.). “ATGTGGCCGATAATTGCTTTGCATGCTGATGGATGTGGCTCGGAGTCACCTAGTGCAG”: the binding signal is 4180 fluorescence intensity (a.u.).

With “GATACTAATTATAAATATTAAGTGTAGACTATTAATAAAACGGAGTCACCTAGTGCAG”, the binding signal is 6430 fluorescence intensity (a.u.). “CTTCTTGATTGATTTATACTAACTGCGCACACACTTTATTCGGAGTCACCTAGTGCAG”: the binding signal is 55200 fluorescence intensity (a.u.). On to “CGGCTAATTAATTTATATTTCTATATGTATTGACCCTGTTCGGAGTCACCTAGTGCAG”, for which the binding signal is 61100 fluorescence intensity (a.u.).

In the case of “TTTGTTAAATTTCTCAATTGATTCATAATTCTTTATTAGCCGGAGTCACCTAGTGCAG”, the binding signal was 10300 fluorescence intensity (a.u.).

For the sequence “CTCTTGATTGCGGCGCGACTGCGAGCGAGAGAGCTTCACGCGGAGTCACCTAGTGCAG”, the binding signal is 20500 fluorescence intensity (a.u.). As to “TTTAATTGATTTTGTTTAGAATTTGAGGACATGATCCACGCGGAGTCACCTAGTGCAG”, the binding signal is 62900 fluorescence intensity (a.u.). On to “TACTACTAATTATATGCCGATTGAGAGTGTTGTAGCGTCACGGAGTCACCTAGTGCAG”, for which the binding signal was 17700 fluorescence intensity (a.u.).

Consider “TGGGGTATCTAGTCAATCATACAATATTTTGTTTTGCTAACGGAGTCACCTAGTGCAG”, for which the binding signal is 7400 fluorescence intensity (a.u.).

On to “TAGAAGTTTGATTGAAATTGAAACGATATGATGGAAAAGTCGGAGTCACCTAGTGCAG”, for which the binding signal is 44500 fluorescence intensity (a.u.). For “TAATTAATTGATTAATGACTAAACTTGGCCATCAACCGCTCGGAGTCACCTAGTGCAG” the value was 64800 fluorescence intensity (a.u.); for “GGTGACAGTTTGGTTAGTGACAAATAGTTACATTCTCGTTCGGAGTCACCTAGTGCAG”, 5070 fluorescence intensity (a.u.). In the case of “CAACAGATTAATGACATGTCAACAGCTGCATGCTCTAGCTCGGAGTCACCTAGTGCAG”, the binding signal was 14200 fluorescence intensity (a.u.).

As to “GGTTAATTTGACATAAACAGCGTCAGAAATGTAGTTCATGCGGAGTCACCTAGTGCAG”, the binding signal was 57900 fluorescence intensity (a.u.). To “GTATGTGATTTTCTTTAATTAGAGTTCTTGCCTAAGGTTGCGGAGTCACCTAGTGCAG” belongs 38300 fluorescence intensity (a.u.).
